Records with an inconclusive call do not appear. Activity calls are given as the source filed them. Calls follow the shape of the dose curve; as a rule, active = well fitted inhibition curve with a large enough effect; inconclusive = small, poorly fitted or top-dose-only effect; inactive = flat fitted curve, though single readings scatter.
Legend:
P93_24 = assay: qHTS profiling for inhibitors of Plasmodium falciparum proliferation (AID 504749);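 also: 0% = DMSO vehicle and full inhibition = artemisinin control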; conditions: P. falciparum in erythrocytes, SYBR Green DNA, 72 h; series mostly up to 28.7 µM
Procedure, shortened: (§1)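 SYBR Green fluorescence of parasite DNA, read after lysis and overnight dark incubation, measured growth over 72 h in erythrocyte culture at 0.3% parasitemia and 2.5% hematocrit. Data normalised to DMSO and 0.29 uM artemisinin, with plate-drift correction.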

P94_40 = assay: as above; conditions: P. falciparum in erythrocytes, SYBR Green DNA, 72 h; series mostly up to 28.7 µM
Procedure, shortened: as §1

PAD = assay: as above; conditions: P. falciparum in erythrocytes, SYBR Green DNA, 72 h; series mostly up to 28.7 µM
Procedure, shortened: as §1

PC15 = assay: as above; conditions: P. falciparum in erythrocytes, SYBR Green DNA, 72 h; series mostly up to 28.7 µM
Procedure, shortened: as §1

PC26 = assay: as above; conditions: P. falciparum in erythrocytes, SYBR Green DNA, 72 h; series mostly up to 28.7 µM
Procedure, shortened: as §1

PC49 = assay: as above; conditions: P. falciparum in erythrocytes, SYBR Green DNA, 72 h; series mostly up to 28.7 µM
Procedure, shortened: as §1

SC27B = assay: as above; conditions: P. falciparum in erythrocytes, SYBR Green DNA, 72 h; series mostly up to 28.7 µM
Procedure, shortened: as §1

TAB109 = assay: as above; conditions: P. falciparum in erythrocytes, SYBR Green DNA, 72 h; series mostly up to 28.7 µM
Procedure, shortened: as §1

TAB113 = assay: as above; conditions: P. falciparum in erythrocytes, SYBR Green DNA, 72 h; series mostly up to 28.7 µM
Procedure, shortened: as §1

TAB165 = assay: as above; conditions: P. falciparum in erythrocytes, SYBR Green DNA, 72 h; series mostly up to 28.7 µM
Procedure, shortened: as §1

W2 = assay: as above; conditions: P. falciparum in erythrocytes, SYBR Green DNA, 72 h; series mostly up to 28.7 µM
Procedure, shortened: as §1

CRL-7250 = normal cell line; assay: Cytotoxic Profiling of Annotated Libraries Using Quantitative High-Throughput Screening (AID 1296008); conditions: Five cell lines viability, CellTiter-Glo ATP luminescence, 48-72 h; active compounds read low; as to max response: % is scaled to controls: 0 for no effect and ±100 for the full control effect
Procedure, shortened: (§2)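 Cytotoxicity was measured as CellTiter-Glo ATP luminescence, read after 10 min at room temperature. Compound treatment of the cells lasted 48 or 72 hr at 37 degrees Celsius in a qHTS format.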

HEK293 = assay: as above; conditions: Five cell lines viability, CellTiter-Glo ATP luminescence, 48-72 h; active compounds read low
Procedure, shortened: as §2

HaCat [1] = assay: as above; conditions: Five cell lines viability, CellTiter-Glo ATP luminescence, 48-72 h; active compounds read low
Procedure, shortened: as §2

KB-3-1 = assay: as above; conditions: Five cell lines viability, CellTiter-Glo ATP luminescence, 48-72 h, active compounds read low
Procedure, shortened: as §2

NIH3T3 = assay: as above; conditions: Five cell lines viability, CellTiter-Glo ATP luminescence, 48-72 h; active compounds read low
Procedure, shortened: as §2

MCC-13 = assay: qHTS assay to identify novel small-molecules to repurpose for Merkel cell carcinoma treatment (AID 1296009); conditions: MCC and control cell lines, CellTiter-Glo viability, 72 h; series mostly up to 46 µM
Procedure, shortened: (§3)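 Cell viability, measured as CellTiter-Glo luminescence, was normalized between DMSO and no-cell wells. The cells had been exposed to 8- or 11-point compound dilutions for 72 hr at 37 degree celsius.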

MCC-26 = assay: as above; conditions: MCC and control cell lines, CellTiter-Glo viability, 72 h; series mostly up to 46 µM
Procedure, shortened: as §3

HACAT [2] = assay: as above; conditions: MCC and control cell lines, CellTiter-Glo viability, 72 h; at 44.8 µM (top of the series) unless noted
Procedure, shortened: as §3

HEK293T = assay: as above; conditions: MCC and control cell lines, CellTiter-Glo viability, 72 h; at 44.8 µM (top of the series) unless noted
Procedure, shortened: as §3
Also: nearly all actives have a fitted effect of over 60% in size.

CCCC(O)C(CC)CO (centres undefined)
inactive: Potency (P93_24) | Potency (P94_40) | Potency (PAD) | Potency (PC15) | Potency (PC26) | Potency (PC49) | Potency (SC27B) | Potency (TAB109) | Potency (TAB113) | Potency (TAB165) | Potency (W2) | max response (CRL-7250) -3.08% | max response (HEK293) -1.45% | max response (HaCat [1]) -9.38% | max response (KB-3-1) 9.23% | outcome (NIH3T3) | outcome (MCC-13) | outcome (MCC-26)

CCN(CC)CCc1nc(-c2ccccc2)no1
inactive: Potency (P93_24) | Potency (P94_40) | Potency (PAD) | Potency (PC15) | Potency (PC26) | Potency (PC49) | Potency (SC27B) | Potency (TAB109) | Potency (TAB113) | Potency (TAB165) | Potency (W2) | max response (CRL-7250) 3.52% | max response (HEK293) -5.93% | max response (HaCat [1]) 4.68% | max response (KB-3-1) 7.98% | max response (NIH3T3) 1.98% | outcome (MCC-13) | outcome (MCC-26)

CC(C)(C)C(=O)OCOC(=O)[C@@H]1N2C(=O)[C@@H](NC(=O)[C@H](N)c3ccccc3)[C@H]2SC1(C)C
inactive: Potency (P93_24) | Potency (P94_40) | Potency (PAD) | Potency (PC15) | Potency (PC26) | Potency (PC49) | Potency (SC27B) | Potency (TAB109) | Potency (TAB113) | Potency (TAB165) | Potency (W2) | max response (CRL-7250) -7.59% | max response (HEK293) -3.05% | max response (HaCat [1]) -3.68% | max response (KB-3-1) -7.55% | max response (NIH3T3) -5.28% | outcome (MCC-13) | outcome (MCC-26)

CCCCCC(C)N (centres undefined)
inactive: Potency (PC15) | Potency (PC26) | Potency (PC49) | Potency (SC27B) | Potency (TAB113) | Potency (TAB165) | max response (CRL-7250) -6.66% | max response (HEK293) -4.16% | max response (HaCat [1]) -0.897% | max response (KB-3-1) -3.94% | max response (NIH3T3) 3.25% | outcome (MCC-13) | outcome (MCC-26)

NC(=O)CCCCC1CCSS1 (centres undefined)
inactive: Potency (PC15) | Potency (PC49) | Potency (SC27B) | Potency (TAB109) | Potency (TAB113) | Potency (W2) | max response (CRL-7250) -9.01% | max response (HEK293) 2.03% | max response (HaCat [1]) -1.45% | max response (KB-3-1) -12.5% | max response (NIH3T3) -6.71% | outcome (MCC-13) | outcome (MCC-26)

CCOC(N)=O
inactive: Potency (P93_24) | Potency (P94_40) | Potency (PAD) | Potency (PC15) | Potency (PC26) | Potency (PC49) | Potency (SC27B) | Potency (TAB109) | Potency (TAB113) | Potency (TAB165) | Potency (W2) | max response (CRL-7250) 1.79% | max response (HEK293) -1.46% | max response (HaCat [1]) -12.1% | outcome (NIH3T3) | outcome (MCC-13) | outcome (MCC-26)

CCN(CC)C(=O)c1cccc(C)c1
inactive: Potency (P93_24) | Potency (P94_40) | Potency (PAD) | Potency (PC15) | Potency (PC26) | Potency (PC49) | Potency (SC27B) | Potency (TAB109) | Potency (TAB113) | Potency (TAB165) | Potency (W2) | outcome (CRL-7250) | max response (HEK293) 0.224% | outcome (HaCat [1]) | outcome (NIH3T3) | outcome (HACAT [2]) | outcome (MCC-13) | outcome (MCC-26)

O=C(O)c1ccccc1C(=O)Nc1ccc(S(=O)(=O)Nc2nccs2)cc1
inactive: Potency (P93_24) | Potency (P94_40) | Potency (PAD) | Potency (PC15) | Potency (PC26) | Potency (PC49) | Potency (SC27B) | Potency (TAB109) | Potency (TAB113) | Potency (TAB165) | Potency (W2) | max response (CRL-7250) -2.05% | outcome (HEK293) | max response (HaCat [1]) -2.6% | max response (NIH3T3) -7.95% | outcome (HEK293T) | outcome (MCC-13)

CCc1nnc(NS(=O)(=O)c2ccc(N)cc2)s1
inactive: Potency (P93_24) | Potency (P94_40) | Potency (PAD) | Potency (PC15) | Potency (PC26) | Potency (PC49) | Potency (SC27B) | Potency (TAB109) | Potency (TAB113) | Potency (TAB165) | Potency (W2) | max response (CRL-7250) 4.08% | max response (HEK293) -0.578% | outcome (HaCat [1]) | max response (NIH3T3) 3.74% | outcome (HACAT [2]) | outcome (MCC-13) | outcome (MCC-26)

CC1(C)S[C@@H]2[C@H](NC(=O)C(C(=O)O)c3ccccc3)C(=O)N2[C@H]1C(=O)O (some centres undefined)
inactive: max response (CRL-7250) -9.98% | outcome (HEK293) | max response (HaCat [1]) -0.997% | max response (NIH3T3) -1.06% | outcome (HEK293T) | outcome (MCC-13) | outcome (MCC-26)

CC1(C)[C@@H](OC(=O)CCC(=O)O)CC[C@]2(C)[C@H]3C(=O)C=C4[C@@H]5C[C@@](C)(C(=O)O)CC[C@]5(C)CC[C@@]4(C)[C@]3(C)CC[C@@H]12
inactive: max response (CRL-7250) -5.85% | max response (HEK293) -0.807% | max response (HaCat [1]) 2.22% | outcome (NIH3T3) | outcome (MCC-13) | outcome (MCC-26)

Cc1ccc2c(c1)c1c3n2CCNC3CCC1 (centres undefined)
inactive: max response (CRL-7250) -2.33% | max response (HEK293) -1.48% | outcome (HaCat [1]) | max response (NIH3T3) -0.828% | outcome (HACAT [2]) | outcome (MCC-13)

Cc1ccc(C(C)C)c(O)c1
inactive: Potency (P93_24) | Potency (P94_40) | Potency (PAD) | Potency (PC15) | Potency (PC26) | Potency (PC49) | Potency (SC27B) | Potency (TAB109) | Potency (TAB113) | Potency (TAB165) | Potency (W2) | outcome (CRL-7250) | max response (HEK293) 3.73% | outcome (HaCat [1]) | max response (NIH3T3) 0.329% | outcome (HACAT [2]) | outcome (MCC-13) | outcome (MCC-26)

CO[C@@]1(NC(=O)C(C(=O)O)c2ccc(O)cc2)C(=O)N2C(C(=O)O)=C(CSc3nnnn3C)CO[C@@H]21 (some centres undefined)
inactive: max response (CRL-7250) -2.58% | max response (HEK293) 1.05% | outcome (HaCat [1]) | max response (NIH3T3) -2.47% | outcome (HACAT [2]) | outcome (MCC-13) | outcome (MCC-26)

— PubChem BioAssay (NCATS)
